Experimental data from PubChem BioAssay (Tox21).
Results filed as inconclusive are left out. Activity calls are given as the source filed them. Unless noted, the call rests on the fitted dose curve; in most records, active means well fitted curve in the direction sought with a large enough effect in the repeat runs; inconclusive means weak or mixed curves; inactive means no such curve, though single readings can be large; an effect the other way counts as inactive or inconclusive.

Tests used:
[1] = qHTS assay to identify small molecule antagonists of the estrogen receptor alpha (ER-alpha) signaling pathway using the BG1 cell line in the presence of 0.1 nM 17-beta-estradiol - cell viability counter screen (AID 1259241); further: nearly all actives have a fitted effect of over 40% in size
Outline: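 VM7Luc4E2 cells (endogenous full-length ER-alpha, 4xERE-luciferase), cultured 5 days in charcoal-stripped serum, exposed to compounds with 0.1 nM 17beta-estradiol (final) for 22 hr at 37C. Viability read in same wells as live-cell protease fluorescence after 30 min.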

[2] = qHTS assay to identify small molecule antagonists of the androgen receptor (AR) signaling pathway using the MDA cell line in the presence of 0.5 nM R1881 - cell viability counter screen (AID 1259242); further: nearly all actives have a fitted effect of over 45% in size
Outline: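 Human breast carcinoma MDA-kb2 cells, cultured without CO2, receive compounds alongside 0.5 nM (final) R1881 agonist. After 16 hr at 37C, viability is taken as live-cell protease signal.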

[3] = molecular target: Estrogen receptor (Homo sapiens) (UniProt P03372); test: qHTS assay to identify small molecule antagonists of the estrogen receptor alpha (ER-alpha) signaling pathway using the BG1 cell line in the presence of 0.1 nM 17-beta-estradiol (AID 1259244); further: nearly all actives have a fitted effect of over 50% in size
Outline: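 Seeding of stripped-serum-adapted VM7Luc4E2 cells, 24 h attachment, compound transfer, then 0.1 nM final 17beta-estradiol; after 22 h incubation, ONE-Glo reagent and luminescence reading.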

[4] = qHTS assay to identify small molecule phospholipidosis (PLD) inducers (AID 1259344; active means well fitted curve in the direction sought with a large enough effect; an effect the other way counts as inactive or inconclusive)
Outline: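 After 4 h attachment on collagen I, HepG2 cells were dosed with compound alongside LipidTOX Red, kept 24 h at 37 C, fixed, and imaged for lamellar phospholipid pits.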

[5] = qHTS assay to identify small molecule HDAC inhibitors (AID 1259364);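 further: wild-type HCT-116 cells with endogenous class I/II HDAC activity; top concentration of the series differs between compounds; nearly all actives have a fitted effect of over 45% in size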
Outline: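 After a 2 hr compound incubation (37C, 5% CO2), HCT-116 cells seeded at 1,500/well the day before received HDAC-Glo reagent; signal read as luminescence after 30 min at room temperature.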

[6] = qHTS assay to identify small molecule HDAC inhibitors - cell viability counter screen (AID 1259365); further: series mostly up to about 92 µM; nearly all actives have a fitted effect of over 50% in size
Outline: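 Wild-type HCT-116 cells, 1,500/well, cultured overnight, then compound-treated 2 h at 37 C. Viability measured as ATP luminescence with CellTiter-Glo after 30 min at room temperature.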

[7] = qHTS assay to identify small molecule agonists of the sonic hedgehog signaling (Shh) pathway - cell viability counter screen (AID 1259366); further: nearly all actives have a fitted effect of over 50% in size
Outline: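 NIH/3T3-derived Gli1-Luc reporter cells, 2,000 per well, received compound after 4 h and were treated about 23 h at 37C. Viability measured in the same wells by CellTiter-Fluor fluorescence after 1 h.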

[8] = qHTS assay to identify small molecule antagonists of the sonic hedgehog signaling (Shh) pathway - cell viability counter screen (AID 1259367); further: nearly all actives have a fitted effect of over 55% in size
Outline: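 Conditioned medium drove Shh signaling in 3T3 Gli1-Luc cells exposed to compounds at 37C and 5% CO2. Viability was determined from CellTiter-Fluor fluorescence, with reagent incubated 1 hr after 23 hr of treatment.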

[9] = qHTS assay to identify small molecule agonists of the sonic hedgehog signaling (Shh) pathway (AID 1259368; calls by dose curve;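 further: NIH/3T3-derived 3T3Gli1-Luc cells carrying a stable Gli1-driven firefly luciferase reporter; series mostly up to about 92 µM; nearly all actives have a fitted effect of over 15% in size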)
Outline: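 Stable NIH/3T3 Gli1-Luc reporter clone; 24 hr cpd exposure after a 4 hr settling period; luminescence endpoint.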
On the % scale 0 is the no-effect control and ±100 the full control effect.

Sequence of Estrogen receptor (Homo sapiens) (P03372 whole entry, looked up): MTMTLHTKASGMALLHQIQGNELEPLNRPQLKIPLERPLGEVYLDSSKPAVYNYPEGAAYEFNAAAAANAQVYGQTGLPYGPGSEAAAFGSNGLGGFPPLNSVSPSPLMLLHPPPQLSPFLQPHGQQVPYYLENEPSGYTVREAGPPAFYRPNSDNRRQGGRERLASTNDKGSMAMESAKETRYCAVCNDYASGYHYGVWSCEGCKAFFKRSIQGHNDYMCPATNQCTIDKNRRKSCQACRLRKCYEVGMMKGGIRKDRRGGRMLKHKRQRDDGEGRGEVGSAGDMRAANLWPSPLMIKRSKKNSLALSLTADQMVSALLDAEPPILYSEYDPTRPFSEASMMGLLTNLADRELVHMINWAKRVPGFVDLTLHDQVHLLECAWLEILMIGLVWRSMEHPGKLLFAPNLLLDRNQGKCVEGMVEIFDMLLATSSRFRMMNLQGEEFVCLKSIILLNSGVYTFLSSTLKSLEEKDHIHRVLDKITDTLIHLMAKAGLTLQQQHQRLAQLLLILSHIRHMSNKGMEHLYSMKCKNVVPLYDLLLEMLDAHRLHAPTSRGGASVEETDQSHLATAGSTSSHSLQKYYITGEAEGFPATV

N#Cc1ccc(C(c2ccc(C#N)cc2)n2cncn2)cc1
inactive: Potency [1] | outcome [2] | Potency [3] | outcome [4] | Potency [5] | outcome [6] | Potency [7] | Potency [8] | Potency [9]

COc1cc(N)c(Cl)cc1C(=O)NC1CCN(Cc2ccccc2)CC1
inactive: Potency [1] | outcome [2] | Potency [3] | outcome [4] | Potency [5] | outcome [6] | Potency [7] | Potency [8] | Potency [9]

COc1ccc(S(=O)(=O)Nc2nnc(CC(C)C)s2)cc1
inactive: Potency [1] | outcome [2] | Potency [3] | outcome [4] | Potency [5] | outcome [6] | Potency [7] | Potency [8] | Potency [9]

CCCNC(C)(C)COC(=O)c1ccccc1
inactive: Potency [1] | outcome [2] | Potency [3] | outcome [4] | Potency [5] | outcome [6] | Potency [7] | Potency [8] | Potency [9]

O=C1N(c2ccccc2)c2ccccc2C1(Cc1ccncc1)Cc1ccncc1
inactive: Potency [1] | outcome [2] | Potency [3] | outcome [4] | Potency [5] | outcome [6] | Potency [7] | Potency [8] | Potency [9]

CS(=O)(=O)c1ccc([C@@H](O)[C@@H](CF)NC(=O)C(Cl)Cl)cc1
inactive: Potency [1] | outcome [2] | Potency [3] | outcome [4] | Potency [5] | outcome [6] | Potency [7] | Potency [8] | Potency [9]

CC(C)C1=CC2=CC[C@@H]3[C@](C)(CCC[C@@]3(C)C(=O)O)[C@H]2CC1
inactive: Potency [1] | outcome [2] | Potency [3] | outcome [4] | Potency [5] | outcome [6] | Potency [7] | Potency [8]

CCC(=O)O[C@]1(C(=O)SCF)[C@H](C)C[C@H]2[C@@H]3C[C@H](F)C4=CC(=O)C=C[C@]4(C)[C@@]3(F)[C@@H](O)C[C@@]21C
inactive: Potency [1] | outcome [2] | Potency [3] | outcome [4] | Potency [5] | outcome [6] | Potency [7] | Potency [9]

CO[C@@]1(NC(=O)CSCC#N)C(=O)N2C(C(=O)O)=C(CSc3nnnn3C)CS[C@@H]21
inactive: Potency [1] | outcome [2] | Potency [3] | outcome [4] | Potency [5] | outcome [6] | Potency [7] | Potency [8] | Potency [9]

CC(C)(CO)[C@@H](O)C(=O)NCCC(=O)O
inactive: Potency [1] | outcome [2] | Potency [3] | outcome [4] | Potency [5] | outcome [6] | Potency [7] | Potency [8] | Potency [9]

CN1CCN(c2c(F)cc3c(=O)c(C(=O)O)cn(CCF)c3c2F)CC1
inactive: Potency [1] | outcome [2] | Potency [3] | outcome [4] | Potency [5] | outcome [6] | Potency [7] | Potency [8] | Potency [9]

CC(=O)N(CC(O)CN(C(C)=O)c1c(I)c(C(=O)NCC(O)CO)c(I)c(C(=O)NCC(O)CO)c1I)c1c(I)c(C(=O)NCC(O)CO)c(I)c(C(=O)NCC(O)CO)c1I (stereo not drawn)
inactive: Potency [1] | outcome [2] | Potency [3] | outcome [4] | Potency [5] | outcome [6] | Potency [7] | Potency [8] | Potency [9]

C[C@@H]1CN(c2c(F)c(N)c3c(=O)c(C(=O)O)cn(C4CC4)c3c2F)C[C@H](C)N1
inactive: activity change, negative = cytotoxicity [1] 1.55% [at 19 µM] | viability change, negative = cytotoxic [2] 0.0147% [at 19 µM] | activity change, negative = inhibition [3] -0.515% [at 19 µM] | outcome [4] | activity change, negative = inhibition [5] -1.07% [at 19 µM] | activity change, negative = cytotoxicity [6] 4.84% [at 19 µM] | viability change, negative = cytotoxic [7] 1.22% [at 19 µM] | viability change, negative = cytotoxic [8] 0.364% [at 19 µM]

c1ccc(CN(CC2=NCCN2)c2ccccc2)cc1
inactive: Potency [1] | outcome [2] | Potency [3] | outcome [4] | Potency [5] | outcome [6] | Potency [7] | Potency [8] | Potency [9]

Cc1nnc(SCC2=C(C(=O)O)N3C(=O)[C@@H](NC(=O)Cn4cnnn4)[C@H]3SC2)s1
inactive: Potency [1] | outcome [2] | Potency [3] | outcome [4] | Potency [5] | outcome [6] | Potency [7] | Potency [8] | Potency [9]

CC(CNC1CCCCC1)OC(=O)c1ccccc1 (stereo not drawn)
inactive: Potency [1] | outcome [2] | Potency [3] | outcome [4] | Potency [5] | outcome [6] | Potency [7] | Potency [8]

CCN(CC)CCOc1ccc(Cc2ccccc2)cc1
inactive: Potency [1] | outcome [2] | Potency [3] | outcome [4] | Potency [5] | outcome [6] | Potency [7] | Potency [8] | Potency [9]

CCCCN1C[C@H](O)[C@@H](O)[C@H](O)[C@H]1CO
inactive: Potency [1] | outcome [2] | Potency [3] | outcome [4] | Potency [5] | outcome [6] | Potency [7] | Potency [8] | Potency [9]

CCN(CCCc1ccccc1)CCCc1ccccc1
inactive: Potency [1] | outcome [2] | Potency [3] | outcome [4] | Potency [5] | outcome [6] | Potency [7] | Potency [8] | Potency [9]

O=c1oc2c(O)c(O)cc3c(=O)oc4c(O)c(O)cc1c4c23
inactive: activity change, negative = cytotoxicity [1] 3.69% [at 19 µM] | viability change, negative = cytotoxic [2] -6.98% [at 19 µM] | activity change, negative = inhibition [3] 1.12% [at 19 µM] | outcome [4] | activity change, negative = inhibition [5] -0.133% [at 19 µM] | activity change, negative = cytotoxicity [6] 2.83% [at 19 µM] | viability change, negative = cytotoxic [7] -17.2% [at 19 µM] | viability change, negative = cytotoxic [8] 1.3% [at 19 µM]

NS(=O)(=O)c1cc(-c2nn[nH]n2)c(NCc2cccs2)cc1Cl
inactive: Potency [1] | outcome [2] | Potency [3] | outcome [4] | Potency [5] | outcome [6] | Potency [7]

Cc1cc(NS(=O)(=O)c2ccc(N)cc2)nc(C)n1
inactive: Potency [1] | outcome [2] | Potency [3] | outcome [4] | Potency [5] | outcome [6] | Potency [7] | Potency [8]

CCCNC(C)C(=O)Nc1c(C)csc1C(=O)OC (stereo not drawn)
inactive: Potency [1] | outcome [2] | Potency [3] | outcome [4] | Potency [5] | outcome [6] | Potency [7]

CCN(CC)CCNC(=O)COc1ccc(Cl)cc1
inactive: Potency [1] | outcome [2] | Potency [3] | outcome [4] | Potency [5] | outcome [6] | Potency [7] | Potency [8] | Potency [9]

C=CCc1cc(OC)c(O)c(C(=O)NCCO)c1
inactive: Potency [1] | outcome [2] | Potency [3] | outcome [4] | Potency [5] | outcome [6] | Potency [7] | Potency [8] | Potency [9]

C[C@]12CCC(=O)C=C1CC[C@@H]1[C@@H]2CC[C@@]2(C)[C@H]1CC[C@]2(O)C(=O)CO
inactive: Potency [1] | outcome [2] | Potency [3] | outcome [4] | Potency [5] | outcome [6] | Potency [7] | Potency [8]

Cc1c(-c2ccccc2)oc2c(C(=O)OCCN3CCCCC3)cccc2c1=O
inactive: Potency [1] | outcome [2] | Potency [3] | outcome [4] | Potency [5] | outcome [6] | Potency [7] | Potency [8] | Potency [9]

CCOC(=O)[C@H](CCc1ccccc1)N[C@@H](C)C(=O)N1Cc2cc(OC)c(OC)cc2C[C@H]1C(=O)O
inactive: Potency [1] | outcome [2] | Potency [3] | outcome [4] | Potency [5] | outcome [6] | Potency [7] | Potency [8] | Potency [9]

CN1CCN(c2c(F)cc3c(=O)c(C(=O)O)cn4c3c2SCC4)CC1
inactive: Potency [1] | outcome [2] | Potency [3] | outcome [4] | Potency [5] | outcome [6] | Potency [7] | Potency [8]

COc1cc(C)ccc1C(C)C
inactive: Potency [1] | outcome [2] | Potency [3] | Potency [5] | outcome [6] | Potency [7] | Potency [8] | Potency [9]

Oc1ccccc1F
inactive: Potency [1] | outcome [2] | Potency [3] | Potency [5] | outcome [6] | Potency [7] | Potency [8] | Potency [9]

CN1CCN(C2=Nc3ccccc3Oc3ccc(Cl)cc32)CC1
inactive: Potency [1] | outcome [2] | Potency [3] | outcome [4] | Potency [5] | outcome [6] | Potency [9]

O=C(CCCl)NCc1ccccc1
inactive: Potency [1] | outcome [2] | Potency [3] | Potency [5] | outcome [6] | Potency [7] | Potency [8] | Potency [9]

CC/C=C\CCOC(=O)C(C)C
inactive: Potency [1] | outcome [2] | Potency [3] | Potency [5] | outcome [6] | Potency [7] | Potency [8] | Potency [9]
